Bioassay records (PubChem)
Apoferritin bind: binds horse apoferritin like a general anesthetic; P02791; Potency, µM (top dose mostly 77.5 µM), inactives show at the top dose activity change, negative = displacement, actives largely listed as inhibitors; 350,000 compounds, 0.074% hits; AID 485281; apoferritin/1-aminoanthracene competitive binding, fluorescence; further: potency means the concentration at half of the fitted maximal effect; on the % scale 0 is the no-effect control and ±100 the full control effect; nearly all actives have a fitted effect of over 20% in size
Target sequence (P02791 2-175 limits assumed): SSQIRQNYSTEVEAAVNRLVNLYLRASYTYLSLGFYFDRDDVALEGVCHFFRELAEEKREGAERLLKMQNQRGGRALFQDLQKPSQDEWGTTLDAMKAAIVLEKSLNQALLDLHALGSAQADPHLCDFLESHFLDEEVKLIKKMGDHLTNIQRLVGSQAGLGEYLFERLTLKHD
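Horse-spleen apoferritin (10 uM) was mixed with 50% saturated 1-aminoanthracene in PBS, exposed to compounds for 10 min at room temperature, and read for fluorescence (ex 380 nm, em 535 nm). Competitive displacement was fitted with a four-parameter Hill equation.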
CCT chaperon mod: modulators of cytosolic chaperonin (CCT/TRiC) activity; 360,000 compounds, 0.3% hits; AID 651819; activity change, % (concentration not given with the values), hits read low; purified chaperonin ATPase assay, HTRF ADP detection, 30 min; in the data active means activity change below about -30%; further: on the % scale 0 is the no-effect control and ±100 the full control effect
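We incubate TRiC, 40 or 20 nM final, with library compounds at 76 uM and 10 uM ATP for 30 min at 37 °C. ADP formed is detected with Transcreener HTRF reagents after 30 min at room temperature.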
aSyn yeast inh: alpha-synuclein toxicity inhibition in yeast | 370,000 compounds, 0.14% hits | Yeast expressing alpha-synuclein, growth rescue, BacTiter-Glo, 24 h | Potency, µM (top dose mostly 46.1 µM), for the others: at the top dose growth rescue (activation), actives largely listed as activators; further: potency means the concentration at half of the fitted maximal effect; % of control where 0% means no effect; nearly all actives have a fitted effect of over 65% in size
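Screening used galactose-induced yeast with toxic alpha-synuclein levels, exposed to compound for 24 hr at 30 deg C. Cell growth, read with BacTiter-Glo luminescence, gave the measured signal.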
Akt phos inh: inhibitors of Akt phosphorylation | AID 651550 | 360,000 compounds, 0.32% hits | Neuro2A IGF-stimulated pAkt S473 HTRF, 20 min; hits give low values | activity change, % for hits at 50 µM; in the data active means activity change below about -80%; inconclusive means mostly about -51% to -80%; further: on the % scale 0 is the no-effect control and ±100 the full control effect
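Neuro2A cells in DMEM with 0.5% FBS, overnight at 37 deg C, given compound at single 50 µM final, then IGF (6 nM final) for 20 min at 37 deg C. Lysed; phospho-Akt Ser473 by HTRF after 24 h, 665/615 ratio.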
TDP-43 yeast inh: rescues yeast growth from TDP-43 toxicity | TDP-43 expressing yeast growth rescue, BacTiter-Glo, 24 h | Potency, µM (doses to about 46.1 µM), for inactives: top-dose growth rescue (activation), hits mostly activators | 410,000 compounds, 1.8% hits | AID 652104; further: potency means the concentration at half of the fitted maximal effect; % of control where 0% means no effect; nearly all actives have a fitted effect of over 50% in size
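Yeast expressing TDP-43 (pregrown in raffinose, seeded at OD600=0.02 in galactose medium) exposed to compounds 24 hr at 30 deg C. Growth read by BacTiter-Glo luminescence; rescue of toxicity appears as increased signal.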
Mito fusion yeast: blocks mitochondrial division or promotes mitochondrial fusion; 320,000 compounds, 0.23% hits; AID 485298; Potency, µM (top dose mostly 46.1 µM), for inactives: at the highest dose growth rescue (activation), actives largely listed as activators; S. cerevisiae fusion-defective mutant growth rescue, CellTiterGlo 48 h; further: potency means the concentration at half of the fitted maximal effect; % of control where 0% means no effect; nearly all actives have a fitted effect of over 45% in size
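Growth-rescue viability read-out: after 48 h at the non-permissive 37C in glycerol/ethanol YPEG, yeast mitochondrial fusion mutants are measured by CellTiterGlo luminescence; compounds (23 nl pinned per well) restoring growth score as division inhibitors or fusion activators.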
* = called active by the depositor; i = inactive; ? = inconclusive; . = no result shown; ! = repeats disagree. In the library only some 2.5% were active in any assay of this set; here they are far more common. Unless noted, the call rests on the fitted dose curve; in most records, active means well fitted curve in the direction sought with a large enough effect; inconclusive means small, poorly fitted or top-dose-only effect, or another doubt; inactive means no such curve, though single readings can be large; an effect the other way counts as inactive or inconclusive.

SMILES	Apoferritin bind	CCT chaperon mod	aSyn yeast inh	Akt phos inh	TDP-43 yeast inh	Mito fusion yeast
O=S(=O)(c1ccc(Cl)cc1)N1CCC(n2cnc3cc(C(F)(F)F)ccc32)CC1	.	-2	?	i	32µM*	.
O=C1NCN(c2ccccc2)C12CCN(CC1COc3ccccc3O1)CC2 (configuration not stated)	.	.	9%	.	.	21µM*
C=C(C=O)CC1CC(O)[C@]2(C)OC3C[C@@H]4OC5C[C@]6(C)O[C@]7(C)CCC8OC9C[C@]%10(C)OC(/C(C)=C\CO)C(O)CC%10OC9CC(C)C8OC7CC6O[C@]5(C)C/C=C\C4OC3CC2O1 (some centres not stated)	.	2	1%	i	18%	-3%
C[C@]12CC[C@H](O)C[C@@H]1CC[C@@H]1[C@@H]2CC[C@]2(C)C(=O)CC[C@@H]12	-12%	-1	?	i	14µM*	12%
C[C@@H]1C[C@@H]2[C@H]([C@H]3C=C(COC(=O)c4ccccc4)[C@@H](O)[C@]4(O)[C@@H](O)C(OC(=O)c5ccccc5)=C[C@@]14C3=O)C2(C)C	9%	.	.	.	.	.
CC[C@H](C)[C@H](NC(=O)[C@@H](N)Cc1ccc(O)cc1)C(=O)NCC(=O)N[C@@H](CO)C(=O)N[C@@H](CCCN=C(N)N)C(N)=O	8%	.	.	.	.	.
O=C(c1cn(Cc2ccccc2F)c2ncccc12)C(F)(F)F	-10%	-36*	-17%	i	?	2%
Cc1ccc(S(=O)(=O)N(C)C[C@H]2Oc3ncc(Br)cc3C(=O)N([C@H](C)CO)C[C@@H]2C)cc1	.	-1	?	i	0%	.
CC1OC(O[C@H]2C[C@@H](O)[C@]3(CO)[C@H]4[C@H](O)C[C@]5(C)[C@@H](C6=CC(=O)OC6)CC[C@]5(O)[C@@H]4CC[C@]3(O)C2)C(O)C(O)C1O (some centres not stated)	.	.	0%	.	.	.
Cc1nc2cc(OC(=O)N(C)Cc3cccc(-c4ccncc4)c3)ccc2s1	.	2	2%	i	10µM*	.
CC(C)OC(=O)C1C2c3ccccc3C(c3ccccc32)C1C(=O)O (configuration not stated)	-1%	0	0%	i	?	-5%
O=C(Oc1ccc(Cl)cc1)N1CCOCC1	-1%	-2	5%	i	20µM*	0%
CC(=O)C1=C(O)C2(C)c3c(O)c(C)c(O)c(C(C)=O)c3OC2CC1=O (configuration not stated)	.	0	-57%	i	-74%	.
Cc1cc2oc(=O)cc(-c3ccccc3)c2c(C)c1-c1ccc(CO)cc1	?	0	-15%	i	35µM*	.
CN(C(=O)Cc1ccc(Cl)c(Cl)c1)C(CN1CCCC1)c1cccc(N=C=S)c1 (configuration not stated)	8%	.	.	.	.	.
O=C(CCCc1ccc(N(CCCl)CCCl)cc1)NCc1ccccc1	.	-2	-2%	i	-2%	.
N#C/C(=C/c1ccc(O)c(O)c1)C(N)=S	.	.	-15%	.	.	21µM*
Cc1cc2ccccc2n1-c1ccc(C(=O)N2CCC(C(=O)NCc3ccc(Cl)cc3)CC2)s1	?	.	.	.	-3%	.
COC(=O)C1=C(c2ccc(Cl)c(C(F)(F)F)c2)C[C@@H]2CC[C@H]1N2C(=O)NCCO	.	-1	3%	i	-1%	-2%
CC12C=CC(=O)C=C1CCC1C2C(=O)CC2(C)C(=O)CCC12 (configuration not stated)	.	-3	-2%	i	-5%	.
ClCCN(CCCl)c1ccc(/C=C/c2sc3ccccc3[n+]2CCCCI)cc1	.	.	-26%	.	.	.
O=C(Nc1ccc(OC(=O)N2CCCC2)cc1)N1CCOCC1	-1%	1	3%	i	-11%	-5%
CC(=O)OCC1=C[C@H]2[C@@H]3C(C)(C)[C@]3(OC(=O)Cc3ccccc3)C[C@@H](C)[C@]2(O)[C@@H]2C=C(C)C(=O)[C@@]2(O)C1	-1%	.	.	.	.	.
Cc1ccccc1-n1c(/C=C/c2c(C)[nH]c3ccccc23)nc2ccccc2c1=O	99%	.	.	.	16µM*	.
CCOC(=O)c1ccc(N2C(=O)CC(N3CCC(O)(c4ccc(Cl)cc4)CC3)C2=O)cc1 (configuration not stated)	-11%	-1	15%	i	5.6µM*	4%
SMILES	Apoferritin bind	CCT chaperon mod	aSyn yeast inh	Akt phos inh	TDP-43 yeast inh	Mito fusion yeast
O=C(c1ccco1)c1cn(Cc2ccc(Cl)cc2)c2ccccc12	-23%	1	14%	i	13µM*	10%
C=C(C=O)C[C@@H]1C[C@H](O)C2OC3C[C@]4(C)OC5/C=C\CC6OC7C(CC=CCC6OC5CCCC4OC3CC2O1)OC1CC2OC3CC(=O)OC3C[C@@H](C)C[C@@]2(C)OC1C[C@@H]7C (some centres not stated)	-3%	-2	0%	i	22µM*	.
CN(N=O)c1cc(O)ccc1O	.	.	-89%	.	.	23µM*
Cc1ccc(S(=O)(=O)N(CC(=O)NCCSc2ccc(Cl)cc2)c2ccccc2C)cc1	97%	.	.	.	4%	.
O=S(=O)(Nc1ccc(-c2nc3ccccc3o2)cc1)c1ccccc1	?	0	2%	i	14µM*	?
CCOC(=O)[C@]12Cc3cc(Cl)ccc3[C@H]1N(C)C(=O)c1cc(OC)ccc12	.	-2	9%	i	22µM*	.
COc1cccc(-n2cnc3scc(-c4cccs4)c3c2=O)c1	-19%	-8	9%	i	18µM*	22%
Cc1ccc(S(=O)(=O)N(C)C[C@@H]2Oc3ncc(Br)cc3C(=O)N([C@H](C)CO)C[C@@H]2C)cc1	.	-3	8%	i	6%	.
c1nc[n]([Sn]([CH]2CCCCC2)([CH]2CCCCC2)[CH]2CCCCC2)n1	5%	.	.	.	.	.
COC(=O)C1=C(c2ccc(OC(F)(F)F)cc2)C[C@@H]2CC[C@H]1N2C(=O)NCCOc1ccccc1	.	0	3%	i	?	25%
CCC(=O)C1=C(c2cccc([N+](=O)[O-])c2)N(C(=O)CC)n2c(nnc2C2CCCCC2)S1	?	.	.	.	24%	.
N#CC1c2ccccc2C=CN1C(=O)c1ccc(N(CCCl)CCCl)cc1 (configuration not stated)	.	-4	7.9µM*	i	1%	.
